# Laboratory results as given in PubChem BioAssay AID624331 (National Center for Advancing Translational Sciences (NCATS), 2012).
# Inconclusive results are not listed. A number with no mark means an inactive call. Calls of active or inactive are those of the source. The call rests on the fitted dose curve; in most records, active means well fitted activation curve with a large enough effect; inconclusive means small, poorly fitted or top-dose-only effect; inactive means no such curve, though single readings can be large or run the other way.
# Experiment: qHTS assay for re-activators of p53 using a Luc reporter: Hit Validation with no p53 Expressed; on activity change, positive = activation: 0% is about no effect
# Details: p53-null cells, luciferase reporter counter-screen; series mostly up to 46.1 µM; activity change, positive = activation: at the top concentration
# Procedure, shortened: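 Counter-screen of primary hits in a cell line not transfected with p53, in Opti-MEM with 10% FBS; compounds at several concentrations (10 mM stock, 1:5; top 46.1 µM in well), 24 h at 37 deg C, 5% CO2. Luminescence read after 10 min with Amplite reagent.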
# Potency means the concentration at half of the fitted maximal effect.
SMILES,"activity change, positive = activation [%]",Potency
CCC(=O)Nc1ccc2oc(-c3cccc(C)c3)nc2c1,-15.7,–
Cc1cc(-c2ccccc2)n2ncc(-c3ccccc3)c2n1,–,1.84 µM (active)
Cc1ccnc(NC(=O)/C=C/c2cccs2)c1,-14.7,–
Cn1ncc([N+](=O)[O-])c1C(=O)Nc1ccc(C2CCCCC2)cc1,2.99,–
Cc1cc(-n2c(C)cc(C(=O)COc3cc(F)ccc3[N+](=O)[O-])c2C)no1,-15.7,–
Clc1ccc(C2=NNC(=NCC3CCCO3)SC2)cc1 (centres undefined),-17,–
CCOC(=O)c1ccc(N2Cc3ccccc3C2=NC(=O)c2cccs2)cc1,40.9,–
COc1ccc2oc(C(=O)Nc3nc(C)cs3)c(C)c2c1,11.4,–
O=C1NC(c2ccc(Br)cc2)=N/C1=C/c1ccco1,14.3,–
O=C(OCC(=O)N1CCc2ccccc21)c1ccccc1[N+](=O)[O-],37,–
O=[N+]([O-])c1ccc(NC(=S)NCCc2ccc(F)cc2)cc1,-45.7,–
Cc1ccc2cc(C#N)c(NCc3ccco3)nc2c1,-25.2,–
COc1cc(C(=O)N/N=C(\c2ccccc2)c2ccccn2)cc(OC)c1OC,-68.5,–
O=C(/C(=N/N=C/c1ccc(O)c(O)c1)c1ccccc1)c1ccccc1,-13.4,–
C=CCOc1c(OC)cc(/C=N/Nc2cccc(C(=O)O)c2)c(Br)c1Br,49.3,–
O=C(N/N=C/C1C(c2ccccc2)C1(Cl)Cl)c1cccc(Cl)c1 (centres undefined),-39.2,–
CCOC(=O)NC1(Nc2ccc(C)cc2)Oc2ccccc2O1,91,–
c1ccc(-c2cn3c(n2)SCC3)cc1,-24.5,–
Cc1ccc2c(c1)CCCN2C(=O)Nc1ccc2c(c1)OCO2,-5.86,–
O=C(NOCc1ccccc1)c1ccccc1,21.7,–

SMILES,"activity change, positive = activation [%]",Potency
CC(=O)Nc1ccc(SCC(=O)c2cc(C)n(-c3ccccc3)c2C)cc1,8.62,–
Cc1ccc(C(=O)c2c3ccc([N+](=O)[O-])cc3[n+]([O-])n2CCCN)cc1,-18,–
Fc1ccc(CCNC(=S)Nc2ccc(F)cc2)cc1,-12.1,–
CCOCC(=O)Nc1nc2ccc(OCC)cc2s1,16.9,–
COc1cc(CN2CCCCC2C(=O)Nc2ccc(Oc3ccccc3)nc2)ccc1O (centres undefined),1.55,–
CNc1ccc(/C=C/C(=O)c2ccc(C)cc2)cc1[N+](=O)[O-],4.5,–
CCOc1ccc(NC(=O)/C=C/c2ccccc2)c([N+](=O)[O-])c1,18.1,–
OCCNc1nc(NCc2ccccc2)c2ccccc2n1,26.2,–
FC(F)(F)c1nnc2c(Sc3ccccn3)nc3ccccc3n12,66.9,–
Cc1cccc(NC(=O)c2oc3c(c2C)C(=O)CC(C)(C)C3)n1,-5.25,–
C(=N\Nc1nc2ccccc2s1)/c1ccc2c(c1)OCO2,9.11,–
Cc1ccc(C(=O)CC(=O)COc2ccc(Cl)cc2)cc1,90,–
Cc1ccsc1/C=C(\C#N)C(=O)Nc1c(C)n(C)n(-c2ccccc2)c1=O,-39.4,–
C/C(=N\NC(=O)c1ccc(F)cc1)c1ccccn1,11.7,–
COCCNc1nc2sc3c(c2c(=O)n1Cc1ccco1)CCCCC3,14.1,–
c1ccc2cc3c(NCCN4CCOCC4)ccnc3cc2c1,-48.5,–
Cc1c(/C(O)=C2/C(=O)C(=O)N(CCN3CCOCC3)C2c2cccs2)cnn1-c1ccccc1 (centres undefined),16.8,–
Cc1ccc(NC(=S)NCC2CCCO2)c(OC(F)F)c1 (centres undefined),-4.01,–
COc1ccc(C(c2nnnn2CCc2ccccc2)N2CCN(C3CCCC3)CC2)cc1 (centres undefined),66,–
